This note sets out measurements from PubChem BioAssay (NCI).

Compounds without any hit were thinned out: in the full panel of roughly 79,000, 15% have a hit. Unmarked numbers belong to inactive results. Cut-off read from the data, not from the text of the source: active = growth inhibition above about 70%; inactive = the rest.

This assay in a line: NCI Yeast Anticancer Drug Screen. Data for the rad50 strain (AID 155).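 Note: 0% = growth of vehicle-only cultures of the same strain.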 The note with it: S. cerevisiae rad50 strain growth inhibition; at 50.0 µM; stronger effect = higher value. As to the method: Growth inhibition of yeast strains with defined genetic alterations is measured as a screen for potential anti-cancer activity. Selected strains with alterations in DNA damage repair or cell cycle control were exposed to compounds and growth inhibition was measured relative to vehicle treated controls. The strain used in this assay is rad50
For `Cc1nc2ccccc2[nH]1`, the growth inhibition is 3.8%.

In the case of `C/C(=N\NC(=S)N1CCC(C2CCN(C(=S)N/N=C(\C)c3ccccn3)CC2)CC1)c1ccccn1`, the growth inhibition was 32.4%.

On to `Cc1cc(Br)ccc1NC1=CC(=O)C(=O)c2ccccc21`, for which the growth inhibition is 9.95%.

In the case of `C[N+]([O-])(C/C=C/c1ccccc1)c1ccccc1` (stereo not given), the growth inhibition was -3.25%.

As to `CCCCCC(C)(O)CCC` (stereo not given), the growth inhibition was -5.9%.

As for `OCC[N+]1(CCO)CCOCC1`, the growth inhibition was 7.7%.

Take `Nc1ccccc1N/N=C/c1ccccc1`: the growth inhibition was -4.3%.

For `NNC(=O)Nc1ccccc1`, the growth inhibition is 3.8%.

For `O=C(O)/C=N\Nc1nc2ccccc2[nH]1`, the growth inhibition is -1.85%.

`COC(=O)/C=C\CC(=O)OC`: the growth inhibition is 2.75%.

On to `CCCCNCCS`, for which the growth inhibition is 14.1%.

For `CC1CC(O)CC(C)(C)C1.CC1CC(O)CC(C)(C)C1.CC1CC(O)CC(C)(C)C1.CC1CC(O)CC(C)(C)C1.[Ti]` (stereo not given), the growth inhibition is 13.9%.

As for `CCO/C=C1/C(=O)N(C)c2c1c(=O)n(C)c(=O)n2C`, the growth inhibition is -46.9%.

Consider `Cc1ccc(S(=O)(=O)n2ccnc2)cc1`, for which the growth inhibition was -46%.

For `CCOC(=O)CN1C(=O)CSC1=S`, the growth inhibition is 42%.

On to `CC1CCCN2C(=O)CN(Cc3ccccc3)CC(=O)N12` (stereo not given), for which the growth inhibition was 9.85%.

`O=CC(O)C(O)C(O)C(O)COC(=S)OCC(O)C(O)C(O)C(O)C=O` (stereo not given) (tested in a mixture with another compound): the growth inhibition is -4.35%.

On to `CC1(C)CC2(C)Sc3ccccc3N2C(=S)N1` (stereo not given), for which the growth inhibition was -35.6%.

For `C/C(CC(=O)NC1=CC=C(NC(=O)C/C(C)=N\Nc2ccccc2)CC1)=N/Nc1ccccc1`, the growth inhibition is 8.65%.

Take `COc1ccc(C2CC(=O)NC2=O)cc1OC` (stereo not given): the growth inhibition was 4.8%.

Consider `CC12CCC(=O)C=C1CCC1C2CCC2(C)C1CCC2(O)C(=O)Cn1c(=O)cc[nH]c1=O` (stereo not given), for which the growth inhibition was 10.3%.

For `O=C(O)COc1ccc(I)cc1I`, the growth inhibition was 23.3%.

As for `CCCCCCCCCCCC1=C(O)C(=O)C(I)=C(O)C1=O`, the growth inhibition was 63.2%.

For `O=C(OC(=O)c1ccc(Cl)cc1)c1ccc(Cl)cc1`, the growth inhibition is -4.65%.

On to `CC1=NOC(C)(O)/C1=N/O` (stereo not given), for which the growth inhibition was 6.8%.

As to `NC(=O)C(Cc1ccccc1)NC(=O)C1CCCN1` (stereo not given), the growth inhibition is 4.2%.

On to `CCC(=O)OCCSCCOC(=O)CC`, for which the growth inhibition was 5.65%.

`Cc1cccc(NC(=O)CSc2nnc(Cc3ccccc3)o2)c1`: the growth inhibition is -28.1%.

With `OCC(O)Cn1cnc2c(NO)ncnc21` (stereo not given), the growth inhibition is -18.2%.

Turning to `C[Si](Cn1ccc(=O)n(C[Si](C)(c2ccccc2)c2ccccc2)c1=O)(c1ccccc1)c1ccccc1`, the growth inhibition was -3.7%.

In the case of `CCCCOC1NC(=O)NC(=O)C1(F)C(=O)OCC` (stereo not given), the growth inhibition was 4%.

As to `COc1ccc(/C=N/Nc2nc3ccccc3s2)cc1`, the growth inhibition was 7.9%.

Consider `CCCCCCCCCCN(CCCCCCCCCC)C(C)C(O)c1ccc2cc(Br)c3ccccc3c2c1` (stereo not given), for which the growth inhibition is -12.4%.

In the case of `Clc1ccccc1C(Nc1nc2ccccc2s1)Nc1nc2ccccc2s1`, the growth inhibition is 13.3%.

Regarding `C[C@@]12CCC[C@H]1[C@@H]1CC=C3C[C@@H](S)CC[C@]3(C)[C@H]1CC2`, the growth inhibition was -6.75%.

As for `NNC(=Nc1ccccc1)SCc1ccccc1`, the growth inhibition was 3.05%.

With `CC(C)[Si](C#CC[Si](C(C)C)(C(C)C)C(C)C)(C(C)C)C(C)C`, the growth inhibition is -13.8%.

`CCOC(=O)CC(=O)C(=O)NNC1=NCCN1`: the growth inhibition is 7.15%.

Turning to `COC1(c2ccc(C)cc2)c2cccc3cccc(c23)C1(O)c1ccc(C)cc1` (stereo not given), the growth inhibition was 18.6%.

Turning to `O=[N+]([O-])c1cccc2c1ccc1nonc12`, the growth inhibition was 17.2%.
